Where “and” joins values, the source holds several entries; their conditions need not be identical. Equal entries are not always repeated. The whole screen tested about 5,500 compounds, of which about 2,000 (36%) were called active. Roughly 18% stayed inconclusive and do not appear here. Rule as the data show it: active = normalized growth mostly below about 0.91 (no sharp cut-off); inconclusive = no clear call, values can overlap the other calls; inactive = mostly above about 0.92. The list shows a part of the results.
Assay: chemical genetic growth profiling, strain panel (AID 1159580);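 also: tested at 20 µM; growth read once vehicle control cultures reached saturation at 30 °C; 1 = growth at the plate median or of vehicle wells; lower values mean less growth of the strain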
Conditions: S. cerevisiae deletion strains, growth OD

Measured: normalized growth

C[C@H]1[C@H]2CCC3C4CC=C5C[C@@H](N(C)C)CC[C@]5(C)C4CC[C@@]32CN1C (stereo partly specified)
active: locus YDR392W, strain spt3, active compounds read low 0.551
inactive: locus YAL013W, strain DEP1, active compounds read low 0.994 | locus YAL021C, strain ccr4, active compounds read low 1.01 | locus YAL026C, strain drs2, active compounds read low 0.997 | locus YAL030W, strain snc1, active compounds read low 0.996 | locus YBL061C, strain skt5, active compounds read low 0.995 | locus YBR009C, strain hhf1, active compounds read low 0.95 | locus YBR021W, strain FUR4, active compounds read low 1 | locus YBR023C, strain chs3, active compounds read low 0.994 | locus YBR171W, strain sec66, active compounds read low 0.983 | locus YBR229C, strain ROT2, active compounds read low 0.956 | locus YBR231C, strain swc5, active compounds read low 0.972 | locus YBR279W, strain paf1, active compounds read low 0.994 | locus YCL011C, strain gbp2, active compounds read low 0.988 | locus YCL016C, strain dcc1, active compounds read low 0.986 | locus YCL029C, strain bik1, active compounds read low 0.988 | locus YCL061C, strain MRC1, active compounds read low 0.994 | locus YCL069W, strain vba3, active compounds read low 1 | locus YCR088W, strain abp1, active compounds read low 0.996 | locus YDL005C, strain med2, active compounds read low 0.992 | locus YDL035C, strain GPR1, active compounds read low 0.949 | locus YDL040C, strain nat1, active compounds read low 0.974 | locus YDL074C, strain BRE1, active compounds read low 1.01 | locus YDL101C, strain DUN1, active compounds read low 0.989 | locus YDL134C, strain PPH21, active compounds read low 0.958 | locus YDL185W, strain tfp1, active compounds read low 0.999 | locus YDL192W, strain arf1, active compounds read low 0.984 | locus YDR001C, strain nth1, active compounds read low 0.993 | locus YDR069C, strain doa4, active compounds read low 0.976 | locus YDR101C, strain arx1, active compounds read low 1.04 | locus YDR137W, strain rgp1, active compounds read low 0.994 | locus YDR150W, strain NUM1, active compounds read low 0.981 | locus YDR159W, strain sac3, active compounds read low 0.941 | locus YDR162C, strain NBP2, active compounds read low 0.989 | locus YDR195W, strain ref2 0.945 | locus YDR297W, strain sur2, active compounds read low 1 | locus YDR318W, strain mcm21, active compounds read low 0.957 | locus YDR334W, strain swr1, active compounds read low 0.996 | locus YDR335W, strain msn5, active compounds read low 0.992 | locus YDR388W, active compounds read low 0.984 | locus YDR502C, strain sam2, active compounds read low 0.977 | locus YEL003W, strain gim4, active compounds read low 0.994 | locus YEL037C, strain rad23, active compounds read low 0.999 | locus YEL061C, strain CIN8 (second series), active compounds read low 0.992 | locus YEL061C, strain CIN8, active compounds read low 0.991 | locus YER015W, strain faa2, active compounds read low 0.986 | locus YER016W, strain bim1, active compounds read low 0.988 | locus YER110C, active compounds read low 0.99 | locus YER111C, strain swi4, active compounds read low 0.992 | locus YER155C, strain BEM2 (second series), active compounds read low 0.867 | locus YER155C, strain BEM2, active compounds read low 0.999 | locus YER167W, strain BCK2, active compounds read low 0.999 | locus YFR010W, strain ubp6, active compounds read low 0.997 | locus YGL078C, strain dbp3, active compounds read low 0.996 | locus YGL086W, strain mad1, active compounds read low 1.02 | locus YGL167C, strain pmr1, active compounds read low 0.981 | locus YGL173C, strain kem1, active compounds read low 0.99 | locus YGL227W, strain vid30, active compounds read low 0.985 | locus YGL240W, strain doc1, active compounds read low 0.967 | locus YGL248W, strain PDE1, active compounds read low 0.965 | locus YGL253W, strain hxk2, active compounds read low 0.974 | locus YGR078C, strain PAC10, active compounds read low 0.981 | locus YGR135W, strain pre9, active compounds read low 0.968 | locus YGR252W, strain gcn5, active compounds read low 0.939 | locus YHR013C, strain ard1, active compounds read low 0.918 | locus YHR027C, strain rpn1, active compounds read low 0.997 | locus YHR030C, strain SLT2, active compounds read low 1 and 1.01 | locus YHR079C, strain IRE1 (second series), active compounds read low 0.996 | locus YHR079C, strain IRE1, active compounds read low 1.01 | locus YHR094C, strain hxt1, active compounds read low 0.975 | locus YHR129C, strain ARP1, active compounds read low 0.994 | locus YHR142W, strain chs7, active compounds read low 0.99 | locus YHR200W, strain rpn10, active compounds read low 0.986 | locus YIL066C, strain RNR3, active compounds read low 0.986 | locus YIL073C, strain SPO22, active compounds read low 0.957 | locus YIL125W, strain kgd1, active compounds read low 0.995 | locus YIR030C, strain dcg1, active compounds read low 0.999 | locus YJL092W, strain hpr5, active compounds read low 0.992 | locus YJL095W, strain BCK1 (second series), active compounds read low 0.991 | locus YJL095W, strain BCK1, active compounds read low 0.963 and 0.999 | locus YJL115W, strain asf1, active compounds read low 1 | locus YJL129C, strain trk1, active compounds read low 0.99 | locus YJL134W, strain LCB3, active compounds read low 0.993 | locus YJL154C, strain vps35, active compounds read low 1 | locus YJL164C, strain tpk1, active compounds read low 0.996 | locus YJL166W, strain qcr8, active compounds read low 0.986 | locus YJL168C, strain set2, active compounds read low 0.993 | locus YJL187C, strain SWE1 (second series), active compounds read low 0.98 | locus YJL187C, strain SWE1, active compounds read low 0.994 | locus YJR043C, strain POL32, active compounds read low 0.993 | locus YJR066W, strain TOR1, active compounds read low 0.958

From PubChem BioAssay AID1159580 (chemical genetic matrix, 2015)
